# Measured values as given in PubChem BioAssay.
# Where “and” joins values, the source holds several entries; their conditions need not be identical. Equal entries are not always repeated. Inconclusive results are not listed. Calls of active or inactive are those of the source.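 Rule for the calls, unless noted: active = normalized viability below 100% at a tested concentration; inactive = the rest.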
# Experiments:
# [1] = modulation of C. elegans fzo-1 (AID 1259413; call rule not given here;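 note: fzo-1 mutant C. elegans worms in liquid wells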); conditions: C. elegans fzo-1 modulator screen, mean read-out; stronger effect = higher value
# [2] = tested on: Aerobactin synthetase IucA (Klebsiella pneumoniae); assay: inhibition of K. pneumoniae IucA enzyme – biochemical, Tocris library, absorbance (AID 1345561; call rule not given here;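 note: 100% = enzyme without compound and 0% = no enzyme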); conditions: purified IucA enzyme assay, absorbance (OD) read-out; stronger effect = lower value;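 tested at 8 µM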
# [3] = blockers of cellular phospholipid synthesis – cell-based, LOPAC library, screen 4, primary screen (AID 1347384; call rule not given here); conditions: animal cells, phospholipid biosynthesis inhibition screen; at 10 µM
# [4] = MELAS cybrid and Rieske KO viability enhancers – cell-based, MELAS cybrids, Rieske KO mouse fibroblasts, CellTiter-Glo, primary screen (AID 1508586;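 active = mean z-score across replicates of 1.96 or higher in either the MELAS or the Rieske mutant cell line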;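 note: z relative to plate mean and SD of compound and empty wells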); conditions: low glucose
# [5] = viability loss in pontine glioma line – cell-based, SU-DIPG-XVII, MIPE5.0, CellTiter-Glo, qHTS, dose response (AID 1347060; cut-off not given, nearly all actives have AC50 up to about 26 µM;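 for AC50: cells exposed to compound for 48 hours before viability readout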); conditions: CellTiter-Glo ATP luminescence
# [6] = viability loss in pontine glioma line – cell-based, SU-DIPG-XIII, MIPE4.0, CellTiter-Glo, qHTS, dose response (AID 1347061; cut-off not given, nearly all actives have AC50 up to about 37 µM;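 note: cells exposed to compound for 48 hours before readout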); conditions: CellTiter-Glo ATP luminescence
# [7] = viability loss in pontine glioma line – cell-based, JHH-DIPG-1, MIPE4.0, CellTiter-Glo, qHTS, dose response (AID 1347062; cut-off not given, nearly all actives have AC50 up to about 27 µM;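 for AC50: cells exposed to compound for two days before readout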); conditions: JHH-DIPG-1 viability, CellTiter-Glo ATP luminescence
# [8] = viability loss in pontine glioma line – cell-based, SU-DIPG-IV, MIPE4.0, CellTiter-Glo, qHTS, dose response (AID 1347063; cut-off not given, nearly all actives have AC50 up to about 30 µM;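 note: compound exposure lasted 48 hours before the viability readout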); conditions: CellTiter-Glo ATP luminescence
# [9] = viability loss in pontine glioma line – cell-based, SU-DIPG-XIII, MIPE5.0, CellTiter-Glo, qHTS, dose response (AID 1347064; cut-off not given, nearly all actives have AC50 up to about 23 µM;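 for AC50: cells exposed to compound for 48 hours before the viability read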); conditions: CellTiter-Glo ATP luminescence
# [10] = viability loss in pontine glioma line – cell-based, SU-DIPG-XXV, MIPE5.0, CellTiter-Glo, qHTS, dose response (AID 1347065; cut-off not given, nearly all actives have AC50 up to about 26 µM;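 note: cells exposed to compound for 48 hours before ATP readout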); conditions: CellTiter-Glo ATP luminescence
# [11] = growth inhibition of DIPG cells – cell-based, MIPE4.0 library, CellTiter-Glo luminescence, qHTS (AID 1347066; cut-off not given, nearly all actives have AC50 up to about 30 µM;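 note: cells exposed to compound for 48 hours before readout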); conditions: SU-DIPG-VI viability, CellTiter-Glo ATP luminescence
# [12] = JHH-DIPG-1 glioma cell viability, MIPE5.0 library, CellTiter-Glo luminescence, qHTS (AID 1347067; cut-off not given, nearly all actives have AC50 up to about 26 µM;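 note: cells exposed to compound for 48 hours before readout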); conditions: JHH-DIPG-1 glioma viability, CellTiter-Glo ATP luminescence
# [13] = growth inhibition of DIPG cells – cell-based, MIPE5.0 library, qHTS (AID 1347068; cut-off not given, nearly all actives have IC50 up to about 30 µM;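 for IC50: cells exposed to compound for 48 hours before viability readout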); conditions: SU-DIPG-XXV viability
# [14] = viability loss with induced miR-34 in A549 – imaging, A549 dox-inducible miR-34, nuclei and caspase counts, primary screen (AID 1347080;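 active = compounds whose cell count with miR-34 switched on is under 0.7 times the count with it off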); conditions: A549 miR-34 inducible, Hoechst nuclei count, 48 h
# [15] = compounds altering HSF1 focus formation in cells – imaging, Selleck Cancer Library (AID 1347162; in the data active = plate-normalised HSF1 focus index below about 0.46); conditions: human cells, HSF1 nuclear foci imaging, at 10 µM; SSMD: measured here: HSF1 foci SSMD mean; cell count: measured here: cell number; plate-normalised HSF1 focus index: stronger effect = lower value
# [16] = drug combination growth inhibition, ovarian cancer – cell-based, oncology-focused library, rucaparib conditional, profiling panel (AID 1508598); conditions: patient-derived ovarian cancer cells, CellTiter-Glo viability, 144 h, stronger effect = lower value
# [17] = MELAS cybrid survival, CellTiter-Glo 48 h, stronger effect = higher value
# [18] = Rieske KO mouse fibroblast survival, CellTiter-Glo 72 h
# [19] = stronger effect = lower value, cell number ratio, induced over uninduced
# [20] = measured here: relative caspase fold change +Dox/-Dox
# [21] = measured here: total cells with miR-34 induction, stronger effect = lower value
# [22] = measured here: total cells without miR-34 induction
smiles,measurement,setting,value
Brc1c(NC2=NCCN2)ccc2nccnc12,mean signal,[1],249 (inactive)
same,remaining activity,[2],80.2% (inactive) and 100% (inactive)
same,outcome,[3],inactive
same,z-score,[4]; [17],-0.224 (inactive) and -0.413 (inactive)
same,z-score,[4]; [18],-0.21 and -1.29
CC(=O)[C@]1(O)Cc2c(O)c3c(c(O)c2[C@@H](O[C@H]2C[C@H](N)[C@H](O)[C@H](C)O2)C1)C(=O)c1ccccc1C3=O,mean signal,[1],267 (inactive)
same,AC50,[5],0.372 µM (active)
same,AC50,[6],3.32 µM (active)
same,AC50,[7],0.526 µM (active)
same,AC50,[8],0.662 µM (active)
same,AC50,[9],11.8 µM (active)
same,AC50,[10],5.25 µM (active)
same,AC50,[11],13.2 µM (active)
same,AC50,[12],4.68 µM (active)
same,IC50,[13],23.5 µM (active)
same,fold change,[14]; [19],1.18 (inactive) and 1.09 (inactive)
same,fold change,[14]; [20],0.974 and 1.09
same,cell count,[14]; [21],743 and 2700
same,cell count,[14]; [22],630 and 2460
same,SSMD,[15],-18.6
same,cell count,[15],5180
same,plate-normalised HSF1 focus index,[15],0.0445 (active)
same,outcome,[3],inactive
same,z-score,[4]; [17],2.62 (active)
same,z-score,[4]; [18],-0.996
COc1cc(C)c(Cc2cnc(N)nc2N)cc1OC,mean signal,[1],249 (inactive)
same,fold change,[14]; [19],0.944 (inactive)
same,fold change,[14]; [20],1.06
same,cell count,[14]; [21],9440
same,cell count,[14]; [22],10000
O=c1[nH]cnc2c1ncn2[C@H]1CC[C@@H](CO)O1,mean signal,[1],237 (inactive)
same,outcome,[6],inactive
same,outcome,[11],inactive
same,fold change,[14]; [19],0.88 (inactive) and 0.877 (inactive)
same,fold change,[14]; [20],1.12 and 1.04
same,cell count,[14]; [21],8250 and 10000
same,cell count,[14]; [22],9380 and 11400
same,z-score,[4]; [17],-0.8 (inactive) and -0.278 (inactive)
same,z-score,[4]; [18],-0.19 and -0.4
C[C@H](NC(CCc1ccccc1)C(=O)O)C(=O)N1CCC[C@H]1C(=O)O (stereo not given in full),mean signal,[1],226 (inactive)
same,fold change,[14]; [19],0.987 (inactive) and 0.909 (inactive)
same,fold change,[14]; [20],0.994 and 1.8
same,cell count,[14]; [21],9660 and 10200
same,cell count,[14]; [22],9790 and 11200
same,outcome,[3],inactive
same,z-score,[4]; [17],-0.542 (inactive)
same,z-score,[4]; [18],-1.35
CC(C)(C)NC(=O)[C@@H]1CN(Cc2cccnc2)CCN1C[C@@H](O)C[C@@H](Cc1ccccc1)C(=O)N[C@H]1c2ccccc2C[C@H]1O,mean signal,[1],283 (inactive)
same,AC50,[6],1.32 µM (active)
same,AC50,[11],20.9 µM (active)
same,z-score,[4]; [17],-0.264 (inactive)
same,z-score,[4]; [18],0.0624
CCOC(=O)C1=C(C)NC(C)=C(C(=O)OCC)C1c1ccccc1/C=C/C(=O)OC(C)(C)C,mean signal,[1],249 (inactive)
same,fold change,[14]; [19],0.814 (inactive)
same,fold change,[14]; [20],0.737
same,cell count,[14]; [21],7100
same,cell count,[14]; [22],8720
same,z-score,[4]; [17],-0.103 (inactive) and 0.874 (inactive)
same,z-score,[4]; [18],0.213 and 0.0479
COc1cc(C(=O)NS(=O)(=O)c2ccccc2C)ccc1Cc1cn(C)c2ccc(NC(=O)OC3CCCC3)cc12,mean signal,[1],223 (inactive)
same,outcome,[5],inactive
same,AC50,[8],20.9 µM (active)
same,outcome,[12],inactive
same,outcome,[13],inactive
same,z-score,[4]; [17],-0.216 (inactive) and 0.374 (inactive) and -0.157 (inactive)
same,z-score,[4]; [18],0.567 and -0.073 and 0.0854
Cc1nc2ccc(CN(C)c3ccc(C(=O)N[C@@H](CCC(=O)O)C(=O)O)s3)cc2c(=O)[nH]1,mean signal,[1],269 (inactive)
same,outcome,[5],inactive
same,outcome,[7],inactive
same,outcome,[9],inactive
same,outcome,[10],inactive
same,outcome,[11],inactive
same,outcome,[12],inactive
same,outcome,[13],inactive
same,z-score,[4]; [17],-0.789 (inactive)
same,z-score,[4]; [18],-1.02
same,viability,"[16]; at 0.000305 µM, OCI-C5x cells, with rucaparib 10 µM, 100% = cells with rucaparib alone",114% (inactive)
same,viability,"[16]; at 0.000305 µM, OCI-C5x cells, without rucaparib",92.6% (active)
same,viability,"[16]; at 0.000305 µM, OCI-P5x cells, with rucaparib 20 µM, 100% = cells with rucaparib alone",107% (inactive)
same,viability,"[16]; at 0.000305 µM, OCI-P5x cells, without rucaparib",104% (inactive)
same,viability,"[16]; at 0.00122 µM, OCI-C5x cells, with rucaparib 10 µM, 100% = cells with rucaparib alone",115% (inactive)
same,viability,"[16]; at 0.00122 µM, OCI-C5x cells, without rucaparib",84.6% (active)
same,viability,"[16]; at 0.00122 µM, OCI-P5x cells, with rucaparib 20 µM, 100% = cells with rucaparib alone",108% (inactive)
same,viability,"[16]; at 0.00122 µM, OCI-P5x cells, without rucaparib",106% (inactive)
same,viability,"[16]; at 0.00488 µM, OCI-C5x cells, with rucaparib 10 µM, 100% = cells with rucaparib alone",72.8% (active)
same,viability,"[16]; at 0.00488 µM, OCI-C5x cells, without rucaparib",55.7% (active)
same,viability,"[16]; at 0.00488 µM, OCI-P5x cells, with rucaparib 20 µM, 100% = cells with rucaparib alone",114% (inactive)
same,viability,"[16]; at 0.00488 µM, OCI-P5x cells, without rucaparib",109% (inactive)
same,viability,"[16]; at 0.0195 µM, OCI-C5x cells, with rucaparib 10 µM, 100% = cells with rucaparib alone",19.2% (active)
same,viability,"[16]; at 0.0195 µM, OCI-C5x cells, without rucaparib",17.1% (active)
same,viability,"[16]; at 0.0195 µM, OCI-P5x cells, with rucaparib 20 µM, 100% = cells with rucaparib alone",116% (inactive)
same,viability,"[16]; at 0.0195 µM, OCI-P5x cells, without rucaparib",110% (inactive)
same,viability,"[16]; at 0.0781 µM, OCI-C5x cells, with rucaparib 10 µM, 100% = cells with rucaparib alone",16.3% (active)
same,viability,"[16]; at 0.0781 µM, OCI-C5x cells, without rucaparib",17.6% (active)
same,viability,"[16]; at 0.0781 µM, OCI-P5x cells, with rucaparib 20 µM, 100% = cells with rucaparib alone",118% (inactive)
same,viability,"[16]; at 0.0781 µM, OCI-P5x cells, without rucaparib",111% (inactive)
same,viability,"[16]; at 0.313 µM, OCI-C5x cells, with rucaparib 10 µM, 100% = cells with rucaparib alone",15.6% (active)
same,viability,"[16]; at 0.313 µM, OCI-C5x cells, without rucaparib",19.3% (active)
same,viability,"[16]; at 0.313 µM, OCI-P5x cells, with rucaparib 20 µM, 100% = cells with rucaparib alone",119% (inactive)
same,viability,"[16]; at 0.313 µM, OCI-P5x cells, without rucaparib",111% (inactive)
same,viability,"[16]; at 1.25 µM, OCI-C5x cells, with rucaparib 10 µM, 100% = cells with rucaparib alone",14.5% (active)
same,viability,"[16]; at 1.25 µM, OCI-C5x cells, without rucaparib",17.5% (active)
same,viability,"[16]; at 1.25 µM, OCI-P5x cells, with rucaparib 20 µM, 100% = cells with rucaparib alone",111% (inactive)
same,viability,"[16]; at 1.25 µM, OCI-P5x cells, without rucaparib",116% (inactive)
same,viability,"[16]; at 5 µM, OCI-C5x cells, with rucaparib 10 µM, 100% = cells with rucaparib alone",16.1% (active)
same,viability,"[16]; at 5 µM, OCI-C5x cells, without rucaparib",19.3% (active)
same,viability,"[16]; at 5 µM, OCI-P5x cells, with rucaparib 20 µM, 100% = cells with rucaparib alone",124% (inactive)
same,viability,"[16]; at 5 µM, OCI-P5x cells, without rucaparib",113% (inactive)
NCC1CCC(C(=O)Oc2ccc(CCC(=O)O)cc2)CC1 (stereo not given),mean signal,[1],243 (inactive)
same,fold change,[14]; [19],0.97 (inactive)
same,fold change,[14]; [20],1.97
same,cell count,[14]; [21],9870
same,cell count,[14]; [22],10200
Cn1c(NCCN(CCO)CCCc2ccc([N+](=O)[O-])cc2)cc(=O)n(C)c1=O,mean signal,[1],242 (inactive)
same,outcome,[5],inactive
same,AC50,[8],20.9 µM (active)
same,outcome,[9],inactive
same,outcome,[10],inactive
same,outcome,[12],inactive
same,outcome,[13],inactive
same,fold change,[14]; [19],0.987 (inactive) and 0.875 (inactive)
same,fold change,[14]; [20],1.91 and 1.23
same,cell count,[14]; [21],8810 and 9410
same,cell count,[14]; [22],8920 and 10800
same,z-score,[4]; [17],0.423 (inactive) and 0.101 (inactive)
same,z-score,[4]; [18],0.302 and -0.676
CCN1CCC[C@H]1CNC(=O)c1cc(S(N)(=O)=O)ccc1OC,mean signal,[1],274 (inactive)
same,remaining activity,[2],123% (inactive)
same,fold change,[14]; [19],1.01 (inactive) and 0.997 (inactive) and 0.936 (inactive)
same,fold change,[14]; [20],1.51 and 0.827 and 1.56
same,cell count,[14]; [21],10700 and 9240 and 9830
same,cell count,[14]; [22],10600 and 9270 and 10500
same,outcome,[3],inactive
same,z-score,[4]; [17],0.469 (inactive)
same,z-score,[4]; [18],0.62
O=C1Nc2ccc(Cl)cc2[C@@](C#CC2CC2)(C(F)(F)F)O1,mean signal,[1],218 (inactive)
same,outcome,[7],inactive
same,AC50,[8],29.6 µM (active)
same,AC50,[12],20.9 µM (active)
same,fold change,[14]; [19],0.73 (inactive) and 0.903 (inactive)
same,fold change,[14]; [20],1.52 and 0.886
same,cell count,[14]; [21],6400 and 6960
same,cell count,[14]; [22],8760 and 7710
same,z-score,[4]; [17],1.16 (inactive) and -1.54 (inactive)
same,z-score,[4]; [18],0.346 and 0.0528
